Out of some 300,000 compounds screened, about 990 (0.33%) were called active. This is one part of a sample in which actives are shown more often than they occur. Values without a mark were called inactive.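 The calls were made as follows: active = inhibition above the screen mean inhibition plus 3 SD, computed separately per campaign (cut at about 18% in these data); inactive = the rest.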

This assay deals with Fam108B (ABHD17B) serine hydrolase [Mus musculus]. Put plainly: mouse Fam108B serine hydrolase inhibitors, primary screen, counter-screen for RBBP9 inhibitor project, biochemical, fluorescence polarization (AID 1947).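 Also: inhibitors lower polarization as less probe binds the enzyme.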 The following applies: recombinant Fam108B, FP-Rh probe fluorescence polarization; at 9.51 µM; active compounds read high. On the technique in general: Counterscreens check selectivity or assay interference.
The inhibition is the relative decrease from the control value, in per cent. For the compound `CCc1ccc2ncc(C(=O)c3ccccc3)c(N3CCOCC3)c2c1`, the inhibition is 0.71%.

On to `COc1ccc(CNC(=O)CN(C(=O)c2csnn2)c2cnc3ccccc3c2)cc1`, for which the inhibition was 2.77%.

Turning to `Brc1ccccc1C1Nc2cccc3cccc(c23)N1`, the inhibition is 11.3%.

For the compound `FC(F)(F)c1cc(-c2ccco2)nc(NCc2ccc(Cl)cc2)n1`, the inhibition is -10.7%.

Consider `CC(O)c1ccc(OCCN(C)c2ccccn2)cc1` (stereo not given), for which the inhibition is 8.79%.

As for `CCn1c(SCc2ccccc2)nc2c(c1=O)SCC2`, the inhibition is 5.08%.

Regarding `CCCC(=O)Nc1ccc2c(c1)nc(CCNC(=O)c1ccco1)n2C`, the inhibition was 3.43%.

For the compound `O=C(COC(=O)CCCNC(=O)c1ccc(Cl)cc1)Nc1cc(Cl)ccc1Cl`, the inhibition is 4.35%.

As to `O=C(N/N=C/c1sc(N2CCCCC2)nc1-c1cccs1)c1cccnc1`, the inhibition is 30.7% (active).

For the compound `O=C(NC1CC1)c1ccc(-c2ccccc2)cc1`, the inhibition is 34.3% (active).

With `COCCOC(=O)c1sc(=S)n(CCOC)c1N`, the inhibition is 30.9% (active).

In the case of `CCC/C(C)=N\Nc1nc2c(c(=O)n(C)c(=O)n2C)n1C`, the inhibition was 0.84%.

Turning to `O=C(NNC(=O)c1ccc(-c2ccccc2)cc1)Nc1ccccc1`, the inhibition was -2.01%.

As for `Cc1cccc(COc2ccccc2/C=N/Nc2ccc([N+](=O)[O-])cc2)c1`, the inhibition is 23% (active).

Take `COc1ccc(NC(=O)CSc2nnc(Cc3ccccc3)c(=O)n2N)cc1`: the inhibition was 0.31%.

Regarding `COc1ccc(CC(=O)Nc2nc(-c3ccc(F)c(F)c3)cs2)cc1OC`, the inhibition is -7.43%.

Regarding `COc1cccc(-c2nc(CS(=O)CC(=O)NCc3ccc(F)cc3)c(C)o2)c1` (stereo not given), the inhibition was 1.48%.

Turning to `CCC1(c2ccccc2)NC(=O)N(CC(=O)c2ccc3c(c2)OCO3)C1=O` (stereo not given), the inhibition is 1.48%.

For the compound `CSc1c(SCc2ccccc2)cnn(Cc2ccccc2)c1=O`, the inhibition is 52.1% (active).

`CS(=O)(=O)N1CCCC(C(=O)Nc2ccccc2C(F)(F)F)C1` (stereo not given): the inhibition is -3.11%.

On to `CC(C)(C)OC(=O)NNc1c2ccccc2nc2ccccc12`, for which the inhibition was 10.9%.

With `COc1ccccc1-c1nnc(-c2ccc(F)cc2)o1`, the inhibition is -1.04%.

For `COc1ccc(NS(=O)(=O)c2cc(C(=O)Nc3ccccc3C(=O)O)ccc2C)cc1`, the inhibition was -3.09%.

In the case of `O=C1NC(c2cccc(Cl)c2)Nc2ccccc21` (stereo not given), the inhibition is -1.96%.

As for `COc1ccc(C2NC(=O)c3ccccc3N2)cc1` (stereo not given), the inhibition is -0.94%.

As to `Fc1ccc(/C=N/Nc2nc(-c3cccnc3)nc3ccccc23)cc1`, the inhibition is -5.98%.

`CCN(CC(=O)Nc1ccc2c(c1)OCO2)S(=O)(=O)c1ccccc1`: the inhibition was 3.09%.

As to `N#CCC(=O)N/N=C/c1cn(Cc2ccc3ccccc3c2)c2ccccc12`, the inhibition was -6.56%.

For `O=C(Cn1cc(/C=N/NC(=O)c2cccc(C(F)(F)F)c2)c2ccccc21)Nc1ccc(F)cc1`, the inhibition was 4.38%.

As for `COc1ccc(C(=O)Nc2c(N)nc(SCC(=O)Nc3ccc(C(C)=O)cc3)[nH]c2=O)cc1`, the inhibition was 2.83%.

As for `Oc1oc(-c2ccccc2Br)nc1/C=N/c1ccccn1`, the inhibition is 25.5% (active).

Consider `CCCCCCC(=O)Nc1nc(C)c(-c2csc(Nc3cccc(OC)c3)n2)s1`, for which the inhibition was 12.5%.

With `CC(C)(C)C(=O)Nc1c(Br)c(C2CC2)nn1-c1ccccc1`, the inhibition was 1.83%.

Consider `COC(C[C@@H](O)C[C@H](O)[C@H](C)OCc1ccccc1)OC`, for which the inhibition is 4.92%.

Take `CC(C)(C)c1ccc(/C=C2\SC(=O)N=C2N)cc1`: the inhibition was -2.33%.

As for `COc1ccc2nc(SCc3ccccc3)nc(C)c2c1`, the inhibition was -2.64%.

For the compound `Cc1cc2nc3c(=O)n(Cc4ccccc4)c(=O)[nH]c3nc2cc1N`, the inhibition is 20.1% (active).

As for `O=C(O)c1cccc(N2C(=O)Nc3ccccc3N2O)c1`, the inhibition is 0.58%.

In the case of `CC[N+](C)(CC)CCC[n+]1c(-c2ccccc2)c2cc(N)ccc2c2ccc(N)cc21`, the inhibition is 74.1% (active).

`COc1ccc(-c2csc(NC(=O)COC(=O)c3ccc(Br)o3)n2)cc1`: the inhibition was -1.38%.
